Where “and” joins values, the source holds several entries; their conditions need not be identical. Equal entries are not always repeated. Records with an inconclusive call do not appear. A call without a number means that no potency is given here. More than one record can exist for a structure, and the calls need not agree. Calls of active or inactive are those of the source. Unless noted, calls follow the shape of the dose curve; as a rule, active = well fitted curve in the direction sought with a large enough effect in the repeat runs; inconclusive = weak or mixed curves; inactive = no such curve, though single readings can be large; an effect the other way counts as inactive or inconclusive.
Assays:
[1] = qHTS assay to identify small molecule antagonists of the glucocorticoid receptor (GR) signaling pathway - cell viability counter screen (AID 720693); also: nearly all actives have a fitted effect of over 55% in size; also: potency is read from the fitted curve at half-maximal effect
[2] = qHTS assay for identifying genotoxic compounds that show differential cytotoxicity against isogenic chicken DT40 cell lines with known DNA damage response pathways - wild type cell line (AID 743012); also: nearly all actives have a fitted effect of over 60% in size; also: potency is read from the fitted curve at half-maximal effect
How it was run: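 Endpoint: CellTiter-Glo luminescence, 30 min RT. Cells: wild type DT40, 300/well. Exposure: compounds in DMSO, 40 h, 37 C/5% CO2, after ~0.5 h pre-incubation.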

[3] = qHTS assay for identifying genotoxic compounds that show differential cytotoxicity against isogenic chicken DT40 cell lines with known DNA damage response pathways - Rev3 mutant cell line (AID 743014); also: nearly all actives have a fitted effect of over 55% in size; also: potency is read from the fitted curve at half-maximal effect
[4] = qHTS assay for identifying genotoxic compounds that show differential cytotoxicity against isogenic chicken DT40 cell lines with known DNA damage response pathways - Rad54/Ku70 mutant cell line (AID 743015); also: nearly all actives have a fitted effect of over 60% in size; also: potency is read from the fitted curve at half-maximal effect
[5] = qHTS assay to identify small molecule antagonists of the androgen receptor (AR) signaling pathway - cell viability counter screen (AID 743033; also: nearly all actives have a fitted effect of over 45% in size; also: potency is read from the fitted curve at half-maximal effect)
[6] = qHTS assay to identify small molecule antagonists of the androgen receptor (AR) signaling pathway using the MDA cell line - cell viability counter screen (AID 743041; also: nearly all actives have a fitted effect of over 45% in size; also: potency is read from the fitted curve at half-maximal effect)
How it was run: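 In this qHTS counter assay, fluorescence intensity after CellTiter-Fluor addition indicated viability of MDA-kb2 AR-luc cells given compounds and R1881 for 16 h at 37C.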

[7] = biological target: Androgen receptor (Homo sapiens) (UniProt P10275); assay: qHTS assay to identify small molecule antagonists of the androgen receptor (AR) signaling pathway (AID 743035; active = well fitted inhibition curve with a large enough effect in the signal ratio in the repeat runs, not every such curve was filed as active; the % refers to the signal ratio; also: potency is read from the fitted curve at half-maximal effect)
Sequence of Androgen receptor (Homo sapiens) (P10275 whole entry, looked up): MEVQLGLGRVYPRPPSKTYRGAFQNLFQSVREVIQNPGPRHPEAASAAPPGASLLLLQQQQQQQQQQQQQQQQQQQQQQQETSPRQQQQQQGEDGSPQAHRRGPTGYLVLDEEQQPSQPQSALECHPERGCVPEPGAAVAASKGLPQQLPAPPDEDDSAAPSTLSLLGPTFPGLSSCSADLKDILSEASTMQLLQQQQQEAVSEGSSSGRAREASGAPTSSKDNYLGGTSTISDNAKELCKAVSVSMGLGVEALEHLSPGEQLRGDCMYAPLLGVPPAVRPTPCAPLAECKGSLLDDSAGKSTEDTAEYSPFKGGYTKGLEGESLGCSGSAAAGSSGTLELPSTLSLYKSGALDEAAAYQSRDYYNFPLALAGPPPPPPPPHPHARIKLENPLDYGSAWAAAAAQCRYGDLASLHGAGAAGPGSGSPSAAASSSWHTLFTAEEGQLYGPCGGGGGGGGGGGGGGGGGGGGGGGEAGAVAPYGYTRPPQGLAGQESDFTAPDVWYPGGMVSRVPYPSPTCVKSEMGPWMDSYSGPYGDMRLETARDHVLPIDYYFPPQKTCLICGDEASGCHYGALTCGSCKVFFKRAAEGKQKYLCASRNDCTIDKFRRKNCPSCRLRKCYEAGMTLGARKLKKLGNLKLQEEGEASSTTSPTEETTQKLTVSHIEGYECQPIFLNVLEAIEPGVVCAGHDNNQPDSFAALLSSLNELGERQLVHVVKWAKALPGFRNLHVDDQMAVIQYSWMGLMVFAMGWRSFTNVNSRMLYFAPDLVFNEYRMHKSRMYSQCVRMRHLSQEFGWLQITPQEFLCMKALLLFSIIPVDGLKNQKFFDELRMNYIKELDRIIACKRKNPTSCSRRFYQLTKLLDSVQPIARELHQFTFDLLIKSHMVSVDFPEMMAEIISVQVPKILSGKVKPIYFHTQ
How it was run: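 R1881 agonist challenge of a HEK293 UAS-beta-lactamase AR reporter line in the presence of compound (16 h, 37C); signal taken as FRET fluorescence after 2 h with LiveBLAzer B/G substrate at room temperature.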

[8] = biological target: Androgen receptor (Homo sapiens) (UniProt P10275); assay: qHTS assay to identify small molecule agonists of the androgen receptor (AR) signaling pathway (AID 743036; active = well fitted activation curve with a large enough effect in the signal ratio in the repeat runs, with a control signal flat, not every such curve was filed as active; the % refers to the signal ratio)
How it was run: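 Activation was read as beta-lactamase FRET signal from LiveBLAzer B/G substrate, added for 2 h at room temperature. Before that, GeneBLAzer AR-UAS-bla GripTite (HEK293) cells had 16 h compound exposure at 37C.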

[9] = biological target: Androgen receptor (Homo sapiens) (UniProt P10275); assay: qHTS assay to identify small molecule agonists of the androgen receptor (AR) signaling pathway using the MDA cell line (AID 743040; also: nearly all actives have a fitted effect of over 20% in size)
How it was run: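 Cell-based luciferase reporter: MDA-kb2, MMTV promoter (AR + GR response elements). 16 h compound exposure at 37C; ONE-Glo, 30 min RT, luminescence.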

[10] = biological target: Androgen receptor (Homo sapiens) (UniProt P10275); assay: qHTS assay to identify small molecule antagonists of the androgen receptor (AR) signaling pathway using the MDA cell line (AID 743042; also: nearly all actives have a fitted effect of over 55% in size)
How it was run: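 MDA-kb2 cells (human breast carcinoma, stably carrying an MMTV-luciferase reporter responsive to AR and GR) were plated at 3,000 cells/well and preincubated 5 hr at 37C, then given compound plus R1881 agonist for 16 h. ONE-Glo luminescence was read.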

SMILES | Potency [1] | Potency [2] | Potency [3] | Potency [4] | Potency [5] | Potency [6] | Potency [7] | outcome [8] | outcome [9] | Potency [10]
COc1ccccc1N1CCN(CCCCNC(=O)c2ccc(-c3ccc(C(C)=O)cc3)cc2)CC1 | inactive | inactive | inactive | inactive | inactive |  |  |  |  | 
Oc1cc2c(cc1O)[C@H]1c3ccc(O)c(O)c3OC[C@@]1(O)C2 | inactive | 43.8 µM (active) | 22 µM (active) | 31 µM (active) |  |  |  |  |  | 
CC(C)(c1ccccc1)c1ccccc1 | inactive | inactive | inactive | inactive | inactive |  |  |  |  | 
OCCOCC#CCOCCO | inactive | inactive | inactive | inactive | inactive |  |  |  |  | 
O=[N+]([O-])c1ccc(O/N=C/c2cc(Br)c(O)c(Br)c2)c([N+](=O)[O-])c1 | inactive | inactive | inactive | inactive |  |  |  |  |  | 
Cc1ccc2c(Br)cc(Br)c(O)c2n1 | inactive | 7.5 µM (active) | 9.44 µM (active) | 8.41 µM (active) | inactive |  |  |  |  | 
CC1(C)[C@H](C(=O)O)N2C(=O)C[C@H]2S1(=O)=O | inactive | inactive | inactive | inactive | inactive |  |  |  |  | 
CCOC(=O)c1ccc(I)cc1 | inactive | inactive | inactive | inactive | inactive |  |  |  |  | 
CCCC(C(=O)OCCN(CC)CC)(c1ccccc1)c1ccccc1 | inactive | 8.41 µM (active) | 10.6 µM (active) | 18.8 µM (active) |  |  |  |  |  | 
CN1C(=O)N(c2ccccc2Br)Cc2cnc(Nc3ccc4c(c3)OCC(CO)O4)nc21 (configuration not stated) | 13.8 µM (active) | 7.7 µM (active) | 9.69 µM (active) | 6.86 µM (active) | 43.6 µM (active) |  |  |  |  | 
Nc1ncnc2c1ncn2[C@H]1CC[C@@H](CO)O1 | inactive | 26.6 µM (active) | inactive | 23.7 µM (active) | inactive |  |  |  |  | 
FC(F)(F)c1ccccc1Cl | inactive | inactive | inactive | inactive | inactive |  |  |  |  | 
N#CCCN(CCO)CCO | inactive | inactive | inactive | inactive | inactive |  |  |  |  | 
CC(C)=CCC1C(=O)N(c2ccccc2)N(c2ccccc2)C1=O | inactive | 16.8 µM (active) | 16.8 µM (active) | 16.8 µM (active) | inactive |  |  |  |  | 
CO/N=C(/C(=O)N[C@@H]1C(=O)N2C(C(=O)O)=C(COC(N)=O)CS[C@H]12)c1ccco1 | inactive | inactive | inactive | inactive | inactive |  |  |  |  | 
CC1CC(C)C(=O)C1=O (configuration not stated) | inactive | inactive | inactive | inactive | inactive |  |  |  |  | 
O=C(O)CCc1nc(-c2ccccc2)c(-c2ccccc2)o1 | inactive | inactive | inactive | inactive | inactive |  |  |  |  | 
NCCNCCO | inactive | inactive | inactive | inactive | inactive |  |  |  |  | 
CN1CCCC(n2nc(Cc3ccc(Cl)cc3)c3ccccc3c2=O)CC1 (configuration not stated) | inactive | 11.9 µM (active) | 21.1 µM (active) | 16.8 µM (active) | inactive |  |  |  |  | 
CC(=O)OCC[N+](C)(C)C | inactive | inactive | inactive | inactive | inactive |  |  |  |  | 
Cc1cccc(N(C)C(=S)Oc2ccc3c(c2)CCC3)c1 | inactive |  |  |  |  |  |  |  |  | 
c1ccc2c(c1)CCc1ccccc1N2 | inactive | inactive |  |  |  |  |  |  |  | 
CC1CC(OC(=O)C(O)c2ccccc2)CC(C)(C)N1C (configuration not stated) | inactive | inactive | inactive | inactive | inactive |  |  |  |  | 
CC(C)(O)c1ccc(CNC(=O)c2cccnc2Oc2ccc3nonc3c2)cc1 | inactive | 61.1 µM (active) | 68.6 µM (active) | 61.1 µM (active) |  |  |  |  |  | 
O=C1c2ccccc2C(=O)N1CCc1noc(-c2ccc(CN3CCCCCC3)s2)n1 | inactive | 49.9 µM (active) | 39.7 µM (active) | 39.7 µM (active) |  |  |  |  |  | 
O=C(Nc1cccc2c(=O)cc(-c3nn[nH]n3)oc12)c1ccc(OCCCCc2ccccc2)cc1 | inactive | inactive | inactive | inactive | inactive |  |  |  |  | 
C/C=C\C/C=C/CCCCCCCCOC(C)=O | inactive | 27.3 µM (active) | 27.3 µM (active) | 24.3 µM (active) |  |  |  |  |  | 
CC(C)(C)C(=O)C(=O)O | inactive | inactive | inactive | inactive | inactive |  |  |  |  | 

SMILES | Potency [1] | Potency [2] | Potency [3] | Potency [4] | Potency [5] | Potency [6] | Potency [7] | outcome [8] | outcome [9] | Potency [10]
Cc1cc(=O)c2c(O)c3c(O)cc(=O)c4c3c3c(cc(O)c1c23)C(C)(C)C=4O | 1.69 µM (active) | 0.944 µM (active) | 1.06 µM (active) | 1.06 µM (active) | inactive |  |  |  |  | 
CCc1ccccc1 | inactive | inactive | inactive | inactive | inactive |  |  |  |  | 
NNC(=O)CP(=O)(c1ccccc1)c1ccccc1 | inactive | inactive | inactive | inactive | inactive |  |  |  |  | 
Cc1c(C)c2c(c(C)c1OC(=O)CCC(=O)OCCO)CC[C@@](C)(CCC[C@H](C)CCC[C@H](C)CCCC(C)C)O2 | 21.3 µM (active) | 11.9 µM (active) | 10.6 µM (active) | 11.9 µM (active) | inactive |  |  |  |  | 
Cc1ccccc1S | inactive | 34.6 µM (active) | 27.5 µM (active) | 38.9 µM (active) | inactive |  |  |  |  | 
CC(=O)c1ccc([N+](=O)[O-])cc1 | inactive | inactive | inactive | inactive | inactive |  |  |  |  | 
COC(=O)CS | inactive |  |  |  |  |  |  |  |  | 
C[C@@H]1CN(CCCn2c3ccccc3c3ccccc32)C[C@H](C)N1 | inactive | 9.44 µM (active) | 7.5 µM (active) | 9.44 µM (active) |  |  |  |  |  | 
CC(=O)Oc1ccc([N+](=O)[O-])cc1CCl | inactive | 8.63 µM (active) | 1.72 µM (active) | 3.86 µM (active) | inactive |  |  |  |  | 
CC(C)C(O)(c1ccc(OC(F)(F)F)cc1)c1cncnc1 (configuration not stated) | inactive | 48.4 µM (active) | 27.2 µM (active) | 48.4 µM (active) | inactive | inactive |  |  |  | 
CCC(=O)OC | inactive | inactive | inactive | inactive | inactive | inactive | inactive | inactive | inactive | inactive
CCOc1ccccc1O[C@H](c1ccccc1)[C@H]1CNCCO1 | inactive | 29.8 µM (active) | 26.6 µM (active) | 13.3 µM (active) | inactive | inactive |  |  |  | 
NC1[C@H]2CN(c3nc4c(cc3F)c(=O)c(C(=O)O)cn4-c3ccc(F)cc3F)C[C@@H]12 (some centres not stated) | inactive | 4.73 µM (active) | 6.68 µM (active) | 7.5 µM (active) | inactive | inactive |  |  | inactive | inactive
CC1(C)S[C@@H]2[C@H](NC(=O)C(c3ccccc3)S(=O)(=O)O)C(=O)N2[C@H]1C(=O)O (some centres not stated) | inactive | inactive | inactive | inactive | inactive | inactive |  |  |  | 
CC=C(Cl)Cl | inactive | inactive | inactive | inactive | inactive | inactive |  |  |  | 
CN1C[C@H](C(=O)N[C@]2(C)O[C@@]3(O)[C@@H]4CCCN4C(=O)[C@H](Cc4ccccc4)N3C2=O)C[C@@H]2c3cccc4[nH]cc(c34)C[C@H]21 | inactive | 23.7 µM (active) | 29.8 µM (active) | 16.8 µM (active) | inactive | inactive |  |  |  | 
Cc1cscn1 | inactive | inactive | inactive | inactive | inactive | inactive |  | inactive | inactive | inactive
O=C(OC(=O)c1ccccc1)c1ccccc1 | inactive | inactive | inactive | inactive | inactive |  | inactive |  | inactive | inactive
COc1cc(Nc2c(C#N)cnc3cc(OCCCN4CCN(C)CC4)c(OC)cc23)c(Cl)cc1Cl | 23.9 µM (active) | 1.88 µM (active) | 2.98 µM (active) | 2.37 µM (active) | 23.9 µM (active) | 33.5 µM (active) |  |  |  | 
Cc1[nH]cnc1CN1CCc2c(c3ccccc3n2C)C1=O | inactive | inactive | inactive | inactive | inactive | inactive |  |  |  | 
c1csc(SSc2cccs2)c1 | inactive | 12.2 µM (active) | 6.86 µM (active) | 10.9 µM (active) | 38.9 µM (active) | inactive |  |  |  | 
CC(C)COCC(CN(Cc1ccccc1)c1ccccc1)N1CCCC1 (configuration not stated) | inactive | 5.31 µM (active) | 8.41 µM (active) | 7.5 µM (active) | inactive | inactive |  |  |  | 
O=C(O)CCC(=O)C(=O)O | inactive | inactive | inactive | inactive | inactive | inactive |  |  |  | 
CC(C)c1nc(CN(C)C(=O)N[C@H](C(=O)N[C@@H](Cc2ccccc2)C[C@H](O)[C@H](Cc2ccccc2)NC(=O)OCc2cncs2)C(C)C)cs1 | inactive | inactive and 23.7 µM (active) | inactive | 23.7 µM (active) | inactive | inactive |  |  |  | 
C=C(C)C(=O)OCCOCCOC(=O)C(=C)C | inactive | inactive | inactive | inactive | inactive | inactive |  |  |  | 
COc1cc(C(=O)NC2CCN(C)CC2)ccc1Nc1ncc2c(n1)N(C1CCCC1)CC(F)(F)C(=O)N2C | 22.5 µM (active) | 0.0044 µM (active) | 0.0025 µM (active) | 0.0056 µM (active) | 15.9 µM (active) | 62.8 µM (active) | 0.0032 µM (active) |  | inactive | 
O=C(/C=C/c1ccccc1)OCCc1ccccc1 | inactive | inactive | inactive | inactive | inactive | inactive | inactive | inactive | inactive | inactive

— PubChem BioAssay (Tox21)
